Results published in PubChem BioAssay AID1347417 (National Center for Advancing Translational Sciences (NCATS), 2020).
Screen size: about 120,000 compounds; about 5,300 (4.4%) were called active. Entries that show only a call come without a potency. Another 22% or so got no clear call; they are omitted. This is one part of a sample in which actives are shown more often than they occur. Unmarked numbers belong to inactive results. The call rests on the fitted dose curve; in most records, active means well fitted inhibition curve with a large enough effect; inconclusive means small, poorly fitted or top-dose-only effect; inactive means no such curve, though single readings can be large or run the other way.

Experiment: qHTS Primary assay for Inhibitors of Plasmodium falciparum Dd2 growth in vitro; further: nearly all actives have a fitted effect of over 65% in size
Details: P. falciparum Dd2 growth, SYBR Green, 72 h; series mostly up to 28.9 µM
Summary of the method: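 Infected erythrocytes (Dd2, 0.3% parasitemia, 2.5% hematocrit final) are added to compound in RPMI-1640/Albumax II medium, grown 72 h at 37C in low oxygen, then lysed with saponin/Triton-X containing SYBR Green and read by fluorescence.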
Potency means the concentration at half of the fitted maximal effect.

Row | SMILES | Potency | outcome | activity, negative = inhibition
1 | COc1ccc(-c2ccnc3nc(CC(C)C)nn23)c(F)c1 | inactive | – | –
2 | O=C(c1cnc2c(c1)N(Cc1ccccc1)CCC2)N1CC[S+](=O)([O-])CC1 | inactive | – | –
3 | CC(=O)c1ccc(NC(c2ccc(F)cc2)c2nnc(-c3ccccc3)o2)cc1 (stereo not given) | inactive | – | –
4 | NCC(=O)N1CCCC2(Cc3ccccc3CN2C(=O)c2cccc(Cl)c2)C1 (stereo not given) | 11.2 µM (active) | – | –
5 | O=C(c1cccs1)N1CC(Oc2ccc(-c3nc(-c4ccccc4)no3)cc2)C1 | – | – | 8.59% [at 5.79 µM]
6 | Cc1cccc(CC(=O)N2CCC(c3noc(COCC4CC4)n3)CC2)c1 | inactive | – | –
7 | CN1c2cc(C(=O)Nc3ccc(F)c(F)c3)ccc2C(=O)N2CCCCCC21 (stereo not given) | inactive | – | –
8 | O=C1Nc2ccccc2C12CCN([S+](=O)([O-])c1cccc(C(F)(F)F)c1)C2 (stereo not given) | inactive | – | –
9 | Cc1ccc(C(=O)Nc2ccc(C(O)[C@H]3COCC(=O)N3Cc3ccccc3F)cc2)cc1 (stereo not given in full) | inactive | – | –
10 | COc1ccc(NC(=O)Cn2ccn3nc(-c4ccc(F)cc4)c(CO)c3c2=O)c(OC)c1 | inactive | – | –
11 | CN(C1CCc2nn(C)c(=O)n2CC1)S(=O)(=O)c1ccc2c(c1)OCCO2 (stereo not given) | inactive | – | –
12 | COC1CCN(CC2CCCCCN2C(=O)NCc2ccc(F)cc2)CC1 (stereo not given) | inactive | – | –
13 | Cn1cc(CC(=O)N2CCCc3ncc(C(=O)NCc4ccc(F)cc4)cc32)c2ccccc21 | inactive | – | –
14 | O=C(c1ccccc1)N1Cc2ccccc2NC(=O)C12CCNCC2 | inactive | – | –
15 | COCCCNc1nc2c(S(=O)(=O)c3ccc(C(C)C)cc3)nnn2c2ccccc12 | inactive | – | –
16 | O=C(c1cccs1)N1CCCCCC1CN1CCCC1 (stereo not given) | 1.26 µM (active) | – | –
17 | CCCn1c2ccccc2c2cnn(CC(=O)NCC3CCN(Cc4ccc(C)cc4)CC3)c(=O)c21 | inactive | – | –
18 | Cc1nn(-c2ccc(C(C)C)cc2)c(C)c1[C@@H]1C=C[C@@H](NC(=O)Nc2ccccc2)C1 | 11.2 µM (active) | – | –
19 | CCNC(=O)N[C@H]1C[C@@H](Cc2cc(CC(C)C)on2)C1(C)C | inactive | – | –
20 | COc1ccccc1OCCNC(=O)CCc1cc2cc(C)ccc2[nH]c1=O | inactive | – | –
21 | CN1C(=O)c2cccn2CC1C(=O)NC1CCN(Cc2ccccc2)CC1 (stereo not given) | inactive | – | –
22 | Cc1ccc(C2CC(=O)Nc3c2c(C2CC2)nn3C)c(C)c1F (stereo not given) | inactive | – | –
23 | CC1CCCN(Cc2c(O)ccc3c(=O)c(Oc4ccc(C(C)(C)C)cc4)c(C(F)(F)F)oc23)C1 (stereo not given) | 0.316 µM (active) | – | –
24 | CCn1cc(S(=O)(=O)N2CCC3(CC2)CN(Cc2ccc(OC)cc2)C3=O)cn1 | inactive | – | –
25 | O=c1c2cccnc2n(Cc2cccc(F)c2)c(=O)n1Cc1ccccc1Cl | 12.6 µM (active) | – | –

Row | SMILES | Potency | outcome | activity, negative = inhibition
26 | O=C1Nc2ccccc2CC12CCN2Cc1cncs1 (stereo not given) | inactive | – | –
27 | COc1cc(Nc2nc(-c3ccc(OC)c(OC)c3)nc3ccccc23)cc(OC)c1 | 8.91 µM (active) | – | –
28 | COCCn1nc2n(c1=O)CCN(C(=O)c1ccco1)CC2 | inactive | – | –
29 | CCOC(=O)c1scc(-c2ccc(C)cc2)c1S(=O)(=O)Nc1cc(C)ccc1C | inactive | – | –
30 | COc1ccccc1N1CCN(S(=O)(=O)CCNC(=O)COc2ccc(F)cc2)CC1 | inactive | – | –
31 | COCCC(=O)NCCC1CCN(C(=O)Nc2ccccc2F)CC1 | inactive | – | –
32 | CCCNc1cc(N2CCC(CCC(=O)Nc3ccc(C)cc3)CC2)ncn1 | 12.6 µM (active) | – | –
33 | COCCNC(=O)c1ccc(OC2CCN(C/C=C/c3ccco3)CC2)c(Cl)c1 | inactive | – | –
34 | COc1ccc(-c2nc(-c3ccccc3)nc3c2CN(C(=O)c2ccc(C)cc2)CC3)cc1 | 11.2 µM (active) | – | –
35 | CC(C)c1ccc(C2CC(=O)N3CN(C4CCCCC4)CSC3=C2C#N)cc1 (stereo not given) | 11.2 µM (active) | – | –
36 | O=C1NC(=NC2CCCCC2)C2(CCCN(S(=O)(=O)c3cccs3)C2)N1c1cc(F)cc(F)c1 (stereo not given) | inactive | – | –
37 | COc1ccc(S(=O)(=O)c2cn(C)c3cc(N4CCCCC4)c(F)cc3c2=O)cc1 | 8.91 µM (active) | – | –
38 | O=C1CC(c2ccccc2)N(C(=O)CNC(=O)c2cnccn2)CCCCCCN1 (stereo not given) | inactive | – | –
39 | COc1ccc(CCNC(=O)c2noc(-c3ccc(C)cc3)n2)cc1OC | inactive | – | –
40 | O=C1CC(c2ccccc2)N(C(=O)CNC(=O)NCc2ccc(F)cc2)CCCCCN1 (stereo not given) | inactive | – | –
41 | Cc1ccc(C(=O)CC2(O)C(=O)N(CCc3ccccc3)c3ccc(Br)cc32)cc1 (stereo not given) | 10 µM (active) | – | –
42 | COc1ncccc1Nc1ncc(-c2ccccc2)c2c1OCC2 | inactive | – | –
43 | Cn1nccc1CN1CCc2nc(C3CC3)nc(-c3ccc(O)cc3)c2C1 | inactive | – | –
44 | CCN1c2cc(C(=O)NC3CCN(Cc4ccccc4)CC3)ccc2C(=O)N2CCCCC21 (stereo not given) | 7.94 µM (active) | – | –
45 | Cc1ccc(S(=O)(=O)NC2(C(F)(F)F)NC(=O)N(CCc3ccccc3)C2=O)cc1 (stereo not given) | inactive | – | –
46 | Cc1noc(-c2cn(C3CCN(C(=O)c4ccoc4)CC3)nn2)n1 | inactive | – | –
47 | O=C(NCc1ccco1)C1CCCN(c2cnn(Cc3ccccc3)c(=O)c2)C1 (stereo not given) | inactive | – | –
48 | COc1cccc(CC(=O)NC2CCN(c3cc(-c4ccccc4)[nH]n3)C2)c1 (stereo not given) | inactive | – | –
49 | O=C(Cc1ccc(F)cc1)N1CCCC(c2nn(-c3ccc(Cl)cc3)c(=O)[nH]2)C1 (stereo not given) | inactive | – | –
50 | COc1ccc(-c2[nH]nc3ncc(-c4ccccc4)nc23)c(C)c1 | inactive | – | –

Row | SMILES | Potency | outcome | activity, negative = inhibition
51 | O=S(=O)(c1cccs1)N1CCC(OC2CCN(Cc3ccccc3)CC2)CC1 | 3.55 µM (active) | – | –
52 | COc1ccc(-c2c(C)c3ccc(O)c(CN4CCCC4)c3oc2=O)cc1OC | inactive | – | –
53 | COc1cc(OC)c(NC(=O)Cn2ccn3nc(-c4ccccc4)c(CO)c3c2=O)cc1Cl | inactive | – | –
54 | Cc1ccc(C2(O)CCN(C(=O)c3ccccc3-c3nn[nH]n3)CC2)nc1 | inactive | – | –
55 | COc1ccc(Cn2cc(C(=O)c3ccc(C)cc3)c(=O)c3cc(OC)c(OC)cc32)cc1 | 12.6 µM (active) | – | –
56 | COc1ccc(OC)c(CNC(=O)C2(c3ccc(NC(C)=O)cc3)CCCCC2)c1 | inactive | – | –
57 | Cc1cccnc1NC(=O)C1c2ccccc2C(=O)N(C2CCCC2)C12CCCC2 (stereo not given) | inactive | – | –
58 | COC(=O)c1ccccc1NC(=O)c1cc(-c2ccccc2O)no1 | 4.47 µM (active) | – | –
59 | COC(=O)C1=C(C)N=C2SC=C(CC(=O)NCc3ccco3)N2C1c1cccc(F)c1 (stereo not given) | inactive | – | –
60 | Cc1ccc(Cl)cc1NC(=O)CN1C(=O)NC2(CCC(C)CC2)C1=O (stereo not given) | inactive | – | –
61 | Cc1cnc(CCNC(=O)c2cn(C)cn2)n1C1CC1 | inactive | – | –
62 | Cc1nn2c(c1-c1ccccc1-c1ccccc1)N(CC1CC1)CCC2 | 0.316 µM (active) | – | –
63 | CC(C)CN1C(=O)c2ccccc2C(C(=O)NCc2ccccn2)C12CCCC2 (stereo not given) | inactive | – | –
64 | CCOC(=O)C1CCN(C(=O)C2(c3ccc(NS(C)(=O)=O)cc3)CCCCC2)CC1 | inactive | – | –
65 | COc1ccc(N2CCN(C(=O)c3cn(C)c4ccc(S(=O)(=O)N5CCOCC5)cc4c3=O)CC2)cc1 | inactive | – | –
66 | Cc1ccc2oc(C(=O)N(C)CCc3ccccc3)c(C)c2c1 | inactive | – | –
67 | COc1ccc(C2c3c(oc4ccccc4c3=O)C(=O)N2Cc2ccc3c(c2)OCO3)cc1 (stereo not given) | inactive | – | –
68 | COCCC1(NS(C)(=O)=O)CCN(C(=O)c2ccc(C#N)cc2)CC1 | inactive | – | –
69 | CCc1nc2c(=O)n(CC(=O)NCc3ccc(Cl)cc3)nc(C)c2s1 | inactive | – | –
70 | O=C(N[C@@H]1CCOC[C@H]1Oc1ccccn1)c1cc(C2CC2)no1 | inactive | – | –
71 | Cc1ccc(F)c(OCC(=O)c2ccc3c(c2)N(CCCC(=O)NCC2CCCO2)C(=O)CO3)c1 (stereo not given) | inactive | – | –
72 | CCn1cc(CN2CC[C@H]3C(=O)NCCCCCCN(Cc4ccncc4)[C@@H]3C2)c(C)n1 | inactive | – | –
73 | Cc1ccc(NC(=O)Cn2cccc2-c2nc(-c3ccc4c(c3)OCO4)no2)cc1Cl | inactive | – | –
74 | CCN1c2cc(C(=O)Nc3ccc(OC)c(F)c3)ccc2C(=O)N2CCCCC21 (stereo not given) | inactive | – | –
75 | Cn1cnc(C(=O)N2CCC(OC3CCN(S(C)(=O)=O)CC3)CC2)c1 | inactive | – | –

Row | SMILES | Potency | outcome | activity, negative = inhibition
76 | COc1cccc(CCC(=O)N2CCCC2c2nc(C3CCOCC3)no2)c1 (stereo not given) | inactive | – | –
77 | O=[S+]([O-])(c1ccc(Br)cc1)c1nnn2c1nc(NC1CC1)c1ccccc12 | inactive | – | –
78 | CSc1nc(-c2ccc(F)cc2)nc2c1Cc1c(CO)cnc(C)c1O2 | inactive | – | –
79 | Cc1cccc(Nc2nc(C)nc(N)c2S(=O)(=O)c2ccccc2)c1 | inactive | – | –
80 | CC(=O)N1CCCN(Cc2nnc(C(=O)N3CCC[C@@H]3C(c3ccccc3)c3ccccc3)n2-c2ccccc2)CC1 | inactive | – | –
81 | COCc1nc(CCNC(=O)CCc2ccccc2)no1 | inactive | – | –
82 | Cc1cc(C(=O)NCC2Cn3cccc3C(=O)N2C)nn1C (stereo not given) | inactive | – | –
83 | COc1ccccc1Nc1cnc2ccc(-c3ccc(OC)c(OC)c3)nn12 | 1.12 µM (active) | – | –
84 | O=C(NC1CCN(Cc2ccccc2)CC1)c1ccc(Cn2c(=O)c3ccccc3n(Cc3cccc(F)c3)c2=O)cc1 | 7.94 µM (active) | – | –
85 | O=C(Nc1ccc2ncnc(N3CCCCC3)c2c1)c1ccc2c(c1)OCO2 | inactive | – | –
86 | COCc1nc2nccc(-c3ccccc3)n2n1 | inactive | – | –
87 | O=C(Cn1cccc1-c1nc(-c2ccccc2)no1)Nc1ccccc1F | 3.98 µM (active) | – | –
88 | O=C(NCc1ccncc1)C1CN(S(=O)(=O)c2cccnc2)CC12CCOCC2 (stereo not given) | inactive | – | –
89 | O=C(NCCc1ccc(Cl)cc1)c1ccc2nc(CCc3ccccc3)oc2c1 | inactive | – | –
90 | Cc1ccccc1NC(=O)c1cc2c([nH]c1=O)CC(C)(C)CC2=O | inactive | – | –
91 | O=C(Cc1ccsc1)N1CCC(Oc2ccccc2)C1 (stereo not given) | inactive | – | –
92 | O=c1[nH]c(N2CCOCC2)nc2c1CCN(Cc1cccc(F)c1)CC2 | – | inactive [at 5.79 µM] | –
93 | Cc1cccc(C(=O)N2CCC(CC(=O)NCc3ccccc3)C2)c1 (stereo not given) | inactive | – | –
94 | Cc1ccc2c(c1)N1C(=O)OC[C@@H]1CCN(C(=O)Nc1ccccc1)C2 | inactive | – | –
95 | Cc1noc(-c2ccco2)c1C(=O)NC(C)c1ccccc1 (stereo not given) | inactive | – | –
96 | CC(C)(C)c1nc(C(=O)N2CCOCC2)n2ccccc12 | inactive | – | –
97 | COC(=O)c1scc(-c2ccc(C)cc2)c1S(=O)(=O)Nc1cc(Cl)c(OC)cc1OC | 8.91 µM (active) | – | –
98 | Cc1nn(C)cc1CN(C)C(=O)C1CN(S(=O)(=O)c2cccnc2)CC12CCCCC2 (stereo not given) | inactive | – | –
99 | COc1ccc(CCNC(=O)c2ccc3c(c2)nc(C)n3-c2ccc(Br)cc2)cc1OC | inactive | – | –
100 | COc1ccc(-c2nc(CN3CCOC(CN)C3)c(C)o2)c2ccccc12 (stereo not given) | 12.6 µM (active) | – | –
